Records with an inconclusive call do not appear. The source made the active and inactive calls. Calls follow the shape of the dose curve; as a rule, active = well fitted curve in the direction sought with a large enough effect; inconclusive = small, poorly fitted or top-dose-only effect, or another doubt; inactive = no such curve, though single readings can be large; an effect the other way counts as inactive or inconclusive.
Tests used:
[1] = Quantitative High-Throughput drug screen in 47 multiple myeloma cell lines against the NCATS MIPE library collection: KMS20_JCRB cell viability assay (AID 1918973); also: nearly all actives have a fitted effect of over 45% in size; also: potency is read from the fitted curve at half-maximal effect
Procedure, shortened: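 Steps: seed 500 cells per well; pin-transfer MIPE 4.0 library; incubate 48 h at 37C, 5% CO2, humidified; add CellTiter-Glo, 5 min room temperature; read luminescence.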

[2] = Quantitative High-Throughput drug screen in 47 multiple myeloma cell lines against the NCATS MIPE library collection: MOLP8_DSMZ cell viability assay (AID 1918977); also: nearly all actives have a fitted effect of over 45% in size; also: potency is read from the fitted curve at half-maximal effect
Procedure, shortened: (§1)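 500 cells/well per myeloma line exposed to pinned MIPE 4.0 compounds for 48 h at 37 °C, 5% CO2. Viability read as ATP by CellTiter-Glo luminescence, normalised to DMSO-only (100%) and media-only (0%) wells.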

[3] = Quantitative High-Throughput drug screen in 47 multiple myeloma cell lines against the NCATS MIPE library collection: NCIH929_DSMZ cell viability assay (AID 1918978); also: nearly all actives have a fitted effect of over 35% in size; also: potency is read from the fitted curve at half-maximal effect
Procedure, shortened: as §1

[4] = Quantitative High-Throughput drug screen in 47 multiple myeloma cell lines against the NCATS MIPE library collection: OCIMY1_PLB cell viability assay (AID 1918979); also: nearly all actives have a fitted effect of over 35% in size; also: potency is read from the fitted curve at half-maximal effect; as to viability: series mostly up to about 46 µM
Procedure, shortened: as §1

[5] = Quantitative High-Throughput drug screen in 47 multiple myeloma cell lines against the NCATS MIPE library collection: MM1R_ATCC cell viability assay (AID 1918981); also: nearly all actives have a fitted effect of over 35% in size; also: potency is read from the fitted curve at half-maximal effect
Procedure, shortened: as §1

[6] = Quantitative High-Throughput drug screen in 47 multiple myeloma cell lines against the NCATS MIPE library collection: LP1_DSMZ cell viability assay (AID 1918982); also: nearly all actives have a fitted effect of over 35% in size; also: potency is read from the fitted curve at half-maximal effect
Procedure, shortened: as §1

[7] = Quantitative High-Throughput drug screen in 47 multiple myeloma cell lines against the NCATS MIPE library collection: KMS28PE_JCRB cell viability assay (AID 1918983); also: nearly all actives have a fitted effect of over 35% in size; also: potency is read from the fitted curve at half-maximal effect
Procedure, shortened: as §1

[8] = Quantitative High-Throughput drug screen in 47 multiple myeloma cell lines against the NCATS MIPE library collection: L363_DSMZ cell viability assay (AID 1918984); also: nearly all actives have a fitted effect of over 40% in size; also: potency is read from the fitted curve at half-maximal effect
Procedure, shortened: as §1

[9] = Quantitative High-Throughput drug screen in 47 multiple myeloma cell lines against the NCATS MIPE library collection: KMS34_JCRB cell viability assay (AID 1918985); also: nearly all actives have a fitted effect of over 40% in size
Procedure, shortened: as §1

[10] = Quantitative High-Throughput drug screen in 47 multiple myeloma cell lines against the NCATS MIPE library collection: OCIMY5_PLB cell viability assay (AID 1918988); also: nearly all actives have a fitted effect of over 65% in size; also: potency is read from the fitted curve at half-maximal effect
Procedure, shortened: as §1

[11] = Quantitative High-Throughput drug screen in 47 multiple myeloma cell lines against the NCATS MIPE library collection: OPM1_PLB cell viability assay (AID 1918989); also: nearly all actives have a fitted effect of over 40% in size; also: potency is read from the fitted curve at half-maximal effect
Procedure, shortened: as §1

[12] = Quantitative High-Throughput drug screen in 47 multiple myeloma cell lines against the NCATS MIPE library collection: SKMM1_PLB cell viability assay (AID 1919863); details: SKMM1 myeloma viability, CellTiter-Glo ATP, 48 h; viability: hits give low values; also: nearly all actives have a fitted effect of over 35% in size; also: potency is read from the fitted curve at half-maximal effect; as to viability: series mostly up to about 46 µM
Procedure, shortened: as §1

[13] = Quantitative High-Throughput drug screen in 47 multiple myeloma cell lines against the NCATS MIPE library collection: XG6_PLB cell viability assay (AID 1919865); also: nearly all actives have a fitted effect of over 40% in size; also: potency is read from the fitted curve at half-maximal effect
Procedure, shortened: as §1

[14] = Quantitative High-Throughput drug screen in 47 multiple myeloma cell lines against the NCATS MIPE library collection: XG1_PLB cell viability assay (AID 1919866); also: nearly all actives have a fitted effect of over 35% in size; also: potency is read from the fitted curve at half-maximal effect
Procedure, shortened: as §1

[15] = Quantitative High-Throughput drug screen in 47 multiple myeloma cell lines against the NCATS MIPE library collection: VP6_DJ cell viability assay (AID 1919867); also: nearly all actives have a fitted effect of over 40% in size; also: potency is read from the fitted curve at half-maximal effect
Procedure, shortened: as §1

[16] = Quantitative High-Throughput drug screen in 47 multiple myeloma cell lines against the NCATS MIPE library collection: MM1S_ATCC cell viability assay (AID 1918980); also: nearly all actives have a fitted effect of over 45% in size; also: potency is read from the fitted curve at half-maximal effect
Procedure, shortened: as §1

[17] = Quantitative High-Throughput drug screen in 47 multiple myeloma cell lines against the NCATS MIPE library collection: U266_ATCC cell viability assay (AID 1919864); also: nearly all actives have a fitted effect of over 35% in size; also: potency is read from the fitted curve at half-maximal effect
Procedure, shortened: as §1

[18] = Quantitative High-Throughput drug screen in 47 multiple myeloma cell lines against the NCATS MIPE library collection: KMS26_JCRB cell viability assay (AID 1918975); also: potency is read from the fitted curve at half-maximal effect; nearly all actives have a fitted effect of over 45% in size
Procedure, shortened: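 Approved and investigational drugs from MIPE 4.0 were added by pin tool to 500 cells per well. After 48 hours at 37C, ATP-based CellTiter-Glo luminescence indicated remaining viability.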

[19] = Quantitative High-Throughput drug screen in 47 multiple myeloma cell lines against the NCATS MIPE library collection: MMM1_PLB cell viability assay (AID 1918976); also: nearly all actives have a fitted effect of over 35% in size; also: potency is read from the fitted curve at half-maximal effect
Procedure, shortened: as §1

[20] = Quantitative High-Throughput drug screen in 47 multiple myeloma cell lines against the NCATS MIPE library collection: OCIMY7_PLB cell viability assay (AID 1918987); also: potency is read from the fitted curve at half-maximal effect; nearly all actives have a fitted effect of over 65% in size
Procedure, shortened: as §1

NS(=O)(=O)c1cc2c(cc1Cl)NC(C(Cl)Cl)NS2(=O)=O (configuration not stated)
inactive: Potency [1] | Potency [2] | Potency [3] | Potency [4] | Potency [5] | Potency [6] | Potency [7] | Potency [8] | Potency [9] | Potency [10] | Potency [11] | viability [12] 112% | Potency [13] | Potency [14] | Potency [15]

O=S(=O)(O)CCS
inactive: Potency [1] | Potency [2] | Potency [3] | Potency [4] | Potency [16] | Potency [5] | Potency [6] | Potency [9] | Potency [11] | viability [12] 136% | Potency [13] | Potency [14]

CCCN[C@H]1CCc2nc(N)sc2C1
active: Potency [16] 0.833 µM | Potency [15] 18.7 µM
inactive: Potency [1] | Potency [2] | Potency [4] | Potency [6] | Potency [7] | Potency [8] | Potency [9] | Potency [11] | viability [12] 141% | Potency [17] | Potency [13] | Potency [14]

CN1CCCC(n2nc(Cc3ccc(Cl)cc3)c3ccccc3c2=O)CC1 (configuration not stated)
active: Potency [18] 3.72 µM | Potency [19] 8.33 µM | Potency [3] 0.935 µM | Potency [16] 0.662 µM | Potency [5] 2.35 µM | Potency [7] 13.2 µM | Potency [8] 9.35 µM | Potency [10] 1.18 µM | Potency [11] 2.64 µM | Potency [12] 20.9 µM | Potency [17] 2.64 µM | Potency [13] 1.05 µM | Potency [14] 1.48 µM | Potency [15] 1.48 µM

O=S(=O)(c1cccc2cnccc12)N1CCCNCC1
active: Potency [7] 18.7 µM | Potency [13] 20.9 µM | Potency [15] 18.7 µM
inactive: Potency [1] | Potency [4] | Potency [5] | Potency [6] | viability [12] 125% | Potency [17]

CC(C)(C#N)c1cc(Cn2cncn2)cc(C(C)(C)C#N)c1
active: Potency [19] 1.32 µM
inactive: Potency [1] | Potency [4] | Potency [5] | Potency [6] | Potency [8] | Potency [10] | Potency [11] | Potency [13] | Potency [14]

CC(C)C1CCC(C(=O)N[C@H](Cc2ccccc2)C(=O)O)CC1 (some centres not stated)
inactive: Potency [1] | Potency [3] | Potency [5] | Potency [6] | Potency [11] | Potency [13] | Potency [14]
active: Potency [16] 16.6 µM

O=C(O)c1cn(C2CC2)c2cc(N3CCNCC3)c(F)cc2c1=O
inactive: Potency [1] | Potency [2] | Potency [3] | Potency [4] | Potency [5] | Potency [7] | Potency [9] | Potency [11] | viability [12] 166% | Potency [17] | Potency [13] | Potency [14] | Potency [15]

CC(C)NCC(O)c1ccc(NS(C)(=O)=O)cc1 (configuration not stated)
inactive: Potency [1] | Potency [3] | Potency [4] | Potency [5] | Potency [6] | Potency [7] | Potency [11] | viability [12] 159% | Potency [13]
active: Potency [19] 2.09 µM | Potency [16] 7.43 µM

Cc1ccc(S(=O)(=O)N[C@@H](Cc2ccccc2)C(=O)CCl)cc1
active: Potency [18] 18.7 µM | Potency [19] 20.9 µM | Potency [2] 14.8 µM | Potency [3] 10.5 µM | Potency [4] 23.5 µM | Potency [16] 11.8 µM | Potency [5] 16.6 µM | Potency [6] 20.9 µM | Potency [8] 11.8 µM | Potency [10] 7.43 µM | Potency [11] 9.35 µM | Potency [12] 18.7 µM | Potency [17] 18.7 µM | Potency [13] 14.8 µM | Potency [14] 7.43 µM | Potency [15] 9.35 µM

CCn1cc(C(=O)O)c(=O)c2cc(F)c(N3CCNCC3)cc21
inactive: Potency [1] | Potency [19] | Potency [4] | Potency [10] | Potency [11] | Potency [13] | Potency [14] | Potency [15]

CNC(=O)c1cc(Oc2ccc(NC(=O)Nc3ccc(Cl)c(C(F)(F)F)c3)cc2)ccn1
active: Potency [1] 16.6 µM | Potency [19] 16.6 µM | Potency [3] 10.5 µM | Potency [16] 3.72 µM | Potency [5] 20.9 µM | Potency [6] 20.9 µM | Potency [7] 26.4 µM | Potency [8] 6.62 µM | Potency [10] 23.5 µM | Potency [11] 10.5 µM | Potency [12] 29.6 µM | Potency [17] 23.5 µM | Potency [13] 0.148 µM | Potency [14] 5.9 µM | Potency [15] 8.33 µM

COc1ccc(C(=O)CC(=O)c2ccc(C(C)(C)C)cc2)cc1
active: Potency [1] 2.96 µM | Potency [19] 4.69 µM | Potency [3] 1.32 µM | Potency [5] 2.35 µM | Potency [7] 8.33 µM | Potency [8] 6.62 µM | Potency [20] 3.72 µM | Potency [10] 2.64 µM | Potency [11] 7.43 µM | Potency [12] 5.9 µM | Potency [17] 5.26 µM | Potency [13] 0.743 µM | Potency [14] 1.66 µM | Potency [15] 2.64 µM
inactive: Potency [4]

NC(=O)N1c2ccccc2CC(=O)c2ccccc21
inactive: Potency [1] | Potency [2] | Potency [3] | Potency [5] | Potency [6] | Potency [8] | Potency [9] | Potency [11] | viability [12] 118% | Potency [13] | Potency [14] | Potency [15]

— PubChem BioAssay (NCATS)
